# Assay outcomes deposited in PubChem by National Center for Advancing Translational Sciences (NCATS).
# This is a sample that favours compounds with a hit; in the whole collection about 19% have one here.
# TGFb inhibitor = blocks TGF-b signaling; HepG2 CAGA-GFP TGF-b/SMAD3 reporter, GFP fluorescence, 18 h; TGF-beta stimulated, 500 pg/mL final; Potency, µM (highest dose often 46.1 µM), inactives show top-dose activity, negative = inhibition, actives largely listed as inhibitors; hit rate 1.2% among 410,000; note: potency is the fitted concentration of half-maximal effect; % is set by controls: 0 for no effect and ±100 for the full control effect; nearly all actives have a fitted effect of over 65% in size
#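 Inhibition of TGF-beta-driven CAGA-GFP reporter expression in HEPG2 cells is measured by cellular GFP fluorescence after 18 h stimulation with 500 pg/mL recombinant TGF-beta in 1% FBS medium at 37 degrees C.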
# TDP1 cell noCPT = qHTS for Inhibitors of human tyrosyl-DNA phosphodiesterase 1 (TDP1): qHTS in cells in absence of CPT | DT40 Tdp1-/- hTDP1 cells, no CPT, ATP luminescence, 48 h | Potency, µM (series often up to 46.2 µM), for the others: at the top dose activity change, negative = growth inhibition, usual class: inhibitors | hit rate 15% among 420,000 | AID 686978, 2013; note: potency is the fitted concentration of half-maximal effect; % is set by controls: 0 for no effect and ±100 for the full control effect; nearly all actives have a fitted effect of over 55% in size
#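 DT40 Tdp1-/-;hTDP1 cells, no CPT (DMSO vehicle only), 400 cells/well; compounds pin-transferred; ≥48 hr, 37 °C; CellTiter-Glo 30 min RT dark, luminescence read.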
# HepG2 tox = HepG2 cytotoxicity, counter-screen for TGF-b inhibitors | Potency, µM (titrated, usually from 46.1 µM), for the others: at the top dose activity change, negative = cytotoxicity, most hits filed as cytotoxic | hit rate 0.76% among 410,000 | HepG2 CAGA-GFP viability, ATP luminescence, 18 h; note: potency is the fitted concentration of half-maximal effect
#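 HepG2 CAGA-GFP cells (1000/well, DMEM with 1% FBS) received compound, then TGF-beta at 500 pg/mL final, and were incubated 18 hours at 37 degrees C. Viability was read by CellTiter-Glo luminescence. Media-only wells were set as complete cell-killing and DMSO as no toxicity.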
# IL-1B inflam inh = inhibitors of inflammasome signaling (IL-1 beta secretion) | THP-1 LPS/ATP IL-1B secretion, AlphaLISA, 16 h; active compounds read low | hit rate 4.7% among 360,000 | activity change, % at 57.5 µM; in the data active = activity change below about -50%; inconclusive = mostly about -30% to -49%; note: % is set by controls: 0 for no effect and ±100 for the full control effect
#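 Secreted IL-1B measured by AlphaLISA bead assay after 16 h compound exposure of THP-1 cells; compounds (final up to 57.5 uM) added 1 h before LPS (250 ng/mL) and ATP (1.25 mM) stimulation; lower signal means less secretion.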
# DT40 TDP1 CPT = DT40-hTDP1 cell growth loss with CPT. hit rate 12% among 420,000. Potency, µM (highest dose often 46.2 µM), for inactives: top-dose activity change, negative = growth inhibition, usual class: inhibitors. chicken DT40 Tdp1-/-;hTDP1 cells + 20 nM CPT, ATP luminescence, 48 h. AID 686979; note: potency is the fitted concentration of half-maximal effect; % is set by controls: 0 for no effect and ±100 for the full control effect; nearly all actives have a fitted effect of over 55% in size
#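 Chicken DT40 Tdp1-/- cells complemented with human TDP1, 400 cells/well, exposed to compounds plus 20 nM camptothecin for at least 48 h at 37 C; viability read as ATP content by CellTiter-Glo luminescence.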
# ASM inhibitor = inhibitors of human secretory acid sphingomyelinase; P17405; placental ASM, HMU-PC fluorogenic substrate, 60 min; Potency, µM (highest dose often 57.5 µM), inactives show top-dose activity change, negative = inhibition, most hits filed as inhibitors; hit rate 0.006% among 340,000; AID 504937; note: potency is the fitted concentration of half-maximal effect
# Target sequence (P17405 47-631 limits assumed): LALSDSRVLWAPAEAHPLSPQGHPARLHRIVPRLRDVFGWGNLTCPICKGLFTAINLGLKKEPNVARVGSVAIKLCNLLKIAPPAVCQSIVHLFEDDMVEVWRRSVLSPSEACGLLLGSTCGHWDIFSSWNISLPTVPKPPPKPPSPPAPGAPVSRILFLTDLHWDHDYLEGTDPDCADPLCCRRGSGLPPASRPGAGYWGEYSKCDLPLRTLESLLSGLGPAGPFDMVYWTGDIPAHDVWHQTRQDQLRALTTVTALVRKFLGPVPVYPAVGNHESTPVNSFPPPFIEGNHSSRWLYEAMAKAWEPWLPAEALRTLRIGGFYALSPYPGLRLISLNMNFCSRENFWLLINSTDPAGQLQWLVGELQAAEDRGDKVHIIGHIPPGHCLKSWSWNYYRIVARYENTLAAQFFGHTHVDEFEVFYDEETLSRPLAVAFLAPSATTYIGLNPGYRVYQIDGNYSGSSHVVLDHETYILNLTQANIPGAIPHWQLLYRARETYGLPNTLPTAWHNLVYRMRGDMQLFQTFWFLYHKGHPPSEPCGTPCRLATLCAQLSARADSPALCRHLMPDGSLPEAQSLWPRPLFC
#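 Human placenta-derived ASM preincubated with compound 10 min at room temperature, then reacted with 9 uM (final) fluorogenic HMU-PC substrate for 60 min at 37 C. Stop solution raises pH to 10; fluorescence read at Ex 386/Em 447 nm.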
# Active calls of the source: *; i = inactive; ? = inconclusive; / = no result given; [ ] = dose if it differs, or a comment. Unless noted, calls come from the whole dose curve; as a rule, active = well fitted curve in the direction sought with a large enough effect; inconclusive = small, poorly fitted or top-dose-only effect, or another doubt; inactive = no such curve, though single readings can be large; an effect the other way counts as inactive or inconclusive.
SMILES,TGFb inhibitor,TDP1 cell noCPT,HepG2 tox,IL-1B inflam inh,DT40 TDP1 CPT,ASM inhibitor
CC(C)Cn1c(=O)c2ccccc2n2c(CCC(=O)NCc3ccccc3Cl)nnc12,?,-3.1%,-24.1%,/,2.1%,/
CCC1C(=O)NCCN1Cc1ccc2c(c1)CN(Cc1cccc(OC)c1)CCO2 (stereo unspecified),/,-3.9%,/,/,11.9%[9.04 µM],/
COc1cc(OC)cc(C(=O)N2CC(=O)Nc3ccccc32)c1,0.0%,1.3µM*,12.2%,37.1,1.46µM*,-0.4%
CCOc1ccc(NC(=O)/C(C=Nc2ccccc2)=C(\C)O)cc1,?,-14.7%,-26.9%,-4.3,3.0%,-9.4%
O=C(N/N=C/c1cc([N+](=O)[O-])cc(Br)c1O)C12CC3CCC(CC(C3)C1)C2,?,23.1µM*,-55.6%,0.0,?,-7.1%
Nc1cc(N)nc(SCC(=O)Nc2ccccc2N2CCOCC2)n1,1.1%,-9.6%,1.4%,11.2,-0.2%,-1.2%
COc1cccc(CNC(=O)C2=C(C)C(=O)OC23CCN(C(C)=O)CC3)c1OC,-0.1%,-22.9%,-1.6%,/,0.9%,/
O=C(c1cc2ccccc2o1)N1CCN(C/C=C/c2ccccc2)CC1,?,?,-17.1%,-54.5*,14.6µM*,-0.8%
O=C1c2ccccc2C(=O)N1CC1CCCO1 (stereo unspecified),10.9%,-10.7%,3.55µM*,-18.3,-3.6%,1.8%
Cc1ccc(C)c(CN2C(=O)c3ccccc3S(=O)c3ccc(C(=O)NCCCN4CCCC4)cc32)c1 (stereo unspecified),-13.3%,?,-20.4%,-14.1,?,-1.2%
O=C1C2C3CCCC3=C3CCCC3C2C(=O)N1c1cccc(Cl)c1 (stereo unspecified),?,-25.3%,-27.4%,25.2,-9.6%,-2.1%
O=S1(=O)[C@H]2C[C@H](CO)O[C@@]2(CO)CN1Cc1ccc(-c2ccc(F)cc2)cc1,?,?,-24.1%,64.5,?,7.3%
C/C=C1\COC(C(=O)NCc2ccncc2)(C(F)(F)F)C=C1C=C1CCCCC1 (stereo unspecified),10µM*,?,-26.6%,94.9,?,-6.2%
C=CCn1c(OCc2ccccc2)n[nH]c1=S,4.9%,-23.1%,-0.7%,22.2,5.2%,1.8%
CCOC(=O)N1CCc2c(sc(NCc3ccc(N(C)C)cc3)c2C(=O)Nc2ccc(OC)cc2)C1,?,?,-23.0%,/,20.6µM*,/
CC(C)(C)CN1CCNC[C@H]1Cc1cccc2ccccc12,-27.7%,?,-65.3%,?,?,5.4%
Cc1ccc(S(=O)(=O)N[C@@H](CC(C)C)C(=O)N2CCC(C(=O)N[C@@H](Cc3ccccc3)C(=O)O)CC2)cc1,-1.9%,?,-13.1%,-18.4,?,3.5%
CCCCCCCCn1cnc2c(N)c(C)c(C)cc21,?,?,20µM*,-12.1,?,?
CN1OC[C@@H]2CN[C@H](c3ccc(-c4ccc(C#N)cc4)cc3)C[C@@H]21,1.8%,23.1µM*,-33.0%,6.2,18.4µM*,/
CCOC(=O)C1CCCN(S(=O)(=O)c2cc(Br)cc3c2N(C(=O)CC)CC3)C1 (stereo unspecified),18.3%,?,2.8%,18.5,?,-3.2%
CC1(C(=O)Nc2ccccc2)CCN1C(=O)CCc1ccc(Cl)cc1Cl (stereo unspecified),-21.2%,20.6µM*,-17.8%,-6.1,?,/
CCc1ccc(/C=C2\SC(=S)N(CCCC(=O)Nc3ccc(C(=O)O)cc3)C2=O)cc1,-0.6%,-7.3%,5.7%,0.0,-13.3%,-8.6%
O=c1[nH][nH]c(-c2ccccc2O)c1C(C[N+](=O)[O-])c1cccc(Cl)c1 (stereo unspecified),-3.2%,?,-4.5%,3.4,?,1.7%
CCc1ccc2nc(SCC(=O)Nc3ccccc3N3CCOCC3)c(C#N)cc2c1,?,4.11µM*,-6.1%,9.2,4.61µM*,-2.1%
CC1CCc2nc3ncn(Cc4ccccc4C#N)c(=O)c3cc2C1 (stereo unspecified),-14.3%,?,-20.4%,/,?,/
SMILES,TGFb inhibitor,TDP1 cell noCPT,HepG2 tox,IL-1B inflam inh,DT40 TDP1 CPT,ASM inhibitor
CSc1ccc(S(=O)(=O)N2c3ccccc3CC2C)cc1 (stereo unspecified),?,20.6µM*,-15.1%,28.5,?,-1.1%
CC[C@H](C)[C@@H](N)C(=O)NC[C@H]1O[C@@H](n2cnc3c(=O)[nH]c(N)nc32)[C@H](O)[C@@H]1O,?,8.6%,5.0%,25.3,12.8%,/
CC(C(=O)NCCCn1ccnc1)(c1ccccc1)c1ccccc1,-6.1%,18.4µM*,7.9%,-28.0,14.6µM*,3.3%
CCc1nc2ccc(C(=O)Nc3ccc(NC(C)=O)cc3)cn2c1N(C)CCC(C)C,?,20.6µM*,-4.9%,-20.1,?,/
CCOC(=O)C1=c2/c(=C/c3ccncc3)c(N)c(C(=O)OC)n2C(=O)C(c2ccncc2)S1 (stereo unspecified),-15.1%,?,-16.7%,-17.7,?,-1.2%
CC1CN=C2C(C(=O)Nc3ccccc3)=C(O)CC(c3ccccc3)N21 (stereo unspecified),-9.2%,23.1µM*,-8.1%,-5.5,?,-1.0%
FC(F)(F)c1cccc(Cc2noc(CN(Cc3ccccn3)CC3CCCO3)n2)c1 (stereo unspecified),-22.1%,20.6µM*,-21.2%,3.8,20.6µM*,1.4%
CC(NC(=O)/C(C#N)=C/c1ccc(N2CCOCC2)cc1)c1ccccc1 (stereo unspecified),-0.7%,9.2µM*,-22.1%,?,13µM*,76.3%
CC(C)C[C@@H]1COc2cccc(N3CCSCC3)c2S(=O)(=O)N1,/,-27.8%,/,15.1,-13.7%,/
CCCc1cc(NC(=O)COC(=O)c2ccc(O)cc2O)n(-c2ccccc2)n1,?,?,-26.1%,26.8,?,-9.4%
CC(/C=C/c1ccco1)=N\NC(=O)c1cccc(Cl)c1,?,?,-5.7%,-1.4,?,-1.4%
Cc1cc(C)nc(NC(=O)c2ccc([N+](=O)[O-])o2)n1,?,13µM*,-13.1%,0.0,?,i
Cc1cccc(NS(=O)(=O)c2cccc(C(=O)N3CCCC3)c2)c1,6.3%,?,-5.4%,-5.5,-0.4%,-2.7%
O=[N+]([O-])c1ccc(S(=O)(=O)N/N=C/c2ccsc2)cc1,-9.7%,-6.9%,-4.5%,30.4,-13.5%,-0.5%
Cn1nc(C(=O)N2CCN(c3ccc(Cl)cc3)CC2)c2c1-c1ccccc1S(=O)(=O)C2,?,?,-6.0%,-57.8*,16.4µM*,-8.3%
